Laboratory results as given in PubChem BioAssay AID743331 (Broad Institute, 2014).
Activity calls are given as the source filed them.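 The calls were made as follows: active = falling cell viability signal whose fitted half-effect concentration is at most twice the highest valid tested dose; inconclusive = flat curve with 30 to 70 percent loss, or poor fit; inactive = the rest.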

assay: HepG2 cell cytotoxicity, dose response, cytotoxicity control, plate reader, dry powder, set 8 (AID 743331); details: HepG2 viability, CellTiter-Glo ATP luminescence, 72 h; series mostly up to 15 µM; activity change, negative = cytotoxicity: at the top concentration

SMILES	activity change, negative = cytotoxicity
Cc1cnc(NC(=O)c2cc(S(=O)(=O)N(C)C)ccc2C2CCCC2)s1	1.69% (inactive)
COc1ccc2nc(NC(=O)c3cc(S(=O)(=O)N(C)C)ccc3N3CCCC3)sc2c1	-6.47% (inactive)
Cc1cnc(NC(=O)c2cc(S(=O)(=O)N3CCOCC3)ccc2N2CCCC2)s1	-0.67% (inactive)
CN(C)S(=O)(=O)c1ccc(N2CCCC2)c(C(=O)Nc2cccc(F)c2)c1	-9.24% (inactive)
COc1ccc2sc(NC(=O)c3cc(S(=O)(=O)N(C)C)ccc3N3CCCC3)nc2c1	36.4% (inactive)
CCN(CC)c1ccc(S(=O)(=O)N(C)C)cc1C(=O)Nc1ncc(C)s1	-2.29% (inactive)
CN(C)CCCN(Cc1cc2ccccc2[nH]c1=O)C(=O)NCc1ccccc1	-1.32% (inactive)
Cc1cnc(NC(=O)c2cc(S(=O)(=O)N(C)C)ccc2N2CCCC2)s1	-14.3% (inactive)
Cc1cnc(NC(=O)c2cc(S(=O)(=O)N3CCCC3)ccc2N2CCCC2)s1	2.46% (inactive)
CN(C)S(=O)(=O)c1ccc(N2CCCC2)c(C(=O)Nc2nc3ccccc3s2)c1	-6.07% (inactive)
Cc1cnc(NC(=O)c2cc(S(=O)(=O)N(C)C)ccc2N2CCC2)s1	-4.57% (inactive)
Cc1cnc(NC(=O)c2cc(S(=O)(=O)N(C)C)ccc2N(C)C)s1	1.98% (inactive)
Cc1ccc(NC(=O)c2cc(S(=O)(=O)N(C)C)ccc2N2CCCC2)cc1	-1.89% (inactive)
CN(C)CCCN(Cc1cc2ccccc2[nH]c1=O)C(=O)Nc1ccccc1	-8.85% (inactive)
COc1cccc2sc(NC(=O)c3cc(S(=O)(=O)N(C)C)ccc3N3CCCC3)nc12	7.99% (inactive)
Cc1cnc(NC(=O)c2cc(S(=O)(=O)N3CCCCC3)ccc2N2CCCC2)s1	1.41% (inactive)
CN(C)S(=O)(=O)c1ccc(N2CCCC2)c(C(=O)Nc2nccs2)c1	-1.58% (inactive)
Cc1csc(NC(=O)c2cc(S(=O)(=O)N(C)C)ccc2N2CCCC2)n1	-5.77% (inactive)
CN(C)S(=O)(=O)c1ccc(N2CCCC2)c(C(=O)Nc2ccccc2)c1	2.08% (inactive)
